In ChEMBL document CHEMBL4513216, “Probing the Open Global Health Chemical Diversity Library for Multistage-Active Starting Points for Next-Generation Antimalarials” (ACS Infect Dis, 2020):
Among all 69,000 compounds or so, about 8,600 (12%) showed an effect of 50% or more. Shown is part of a subset that was picked to be rich in strong results.

System: Plasmodium berghei
Assay: Screen against P. berghei liver stage (PbLuc), transformed with Luciferase, at 10uM
Format: functional, HepG2
Settings: tested at 10 uM

| SMILES | INHIBITION |
| --- | --- |
| O=C(Nc1ccccc1)N1CCC(n2cc3[nH]cccc-3c2=O)CC1 | 32% |
| CC(=O)N1CCC(Cc2nccnc2-c2c(C)n[nH]c2C)C1 (stereo not drawn) | -14.1% |
| COc1cc(F)ccc1N(C)Cc1ccncc1 | -24.9% |
| CCOCC1CN(C(=O)c2cscn2)Cc2nnn(CC3CC3)c21 (stereo not drawn) | 13.6% |
| CCc1ncc(CN(C)C2CCN(C(C)C)CC2)cn1 | -27.1% |
| COCCc1noc(CNC2CCCC(C)(C)C2)n1 (stereo not drawn) | 20.2% |
| O=C(NC1CCC1)[C@@H]1C[C@@H]2CCN(Cc3cccs3)C[C@@H]2O1 | 50% |
| Cc1nc(COC[C@@H]2CCC[C@@]23CN(C)CCO3)cs1 | 48.6% |
| COC1CCN(c2ccc(NC(=O)Cn3cccc3)cc2)CC1 | 14.2% |
| CCCNC(=O)c1cccc(CNCc2csc(C(C)C)n2)c1 | 55.1% |
| CCS(=O)(=O)N1CCC2(COCc3cnc(N4CCOCC4)nc32)C1 (stereo not drawn) | -50.9% |
| CCN(CC1CCCN(CCc2cccc(OC)c2)C1)C(=O)CN(C)C (stereo not drawn) | 16% |
| CCn1nc(C)c(CNC(=O)NCC(C)(O)c2ccccc2)c1C (stereo not drawn) | -6.12% |
| CCN1C[C@@H]2CN(C(=O)NCc3ccccc3)CCC[C@]2(C(=O)O)C1 | 31.4% |
| Cc1ccc2nccc(C(=O)N3CCOC(CCN(C)C)C3)c2c1 (stereo not drawn) | 43.9% |
| Cc1nc2ccccc2nc1CN(C)CC1CCCN1c1cccnn1 (stereo not drawn) | 10.2% |
| Cc1ccc(NC2CCN(C(=O)CCc3nccs3)CC2)nn1 | -48.4% |
| CC(C)c1nc(C2CCCN(C(=O)CN(C)S(C)(=O)=O)C2)no1 (stereo not drawn) | -1.35% |
| Cc1nc(CN2CCCCC2CCc2ccc(O)cc2)co1 (stereo not drawn) | 12.6% |
| CS(=O)(=O)N1CCOCC2(CN(Cc3ccsc3)CCO2)C1 (stereo not drawn) | 0.139% |
| CCOc1cc(C(=O)N(C)C)ccc1NC(=O)c1ccsc1 | -23% |
| COCCN1CCc2ncnc(-c3ccccc3)c2CC1 | 8.66% |
| O=C(NCCCn1cncn1)N1CCC(N2CCCCC2)CC1 | -17.167% |
| CNC(=O)NC(=O)C(C)N1CCCc2cc(OC)ccc2C1 (stereo not drawn) | -25.1% |
| OC(c1ccccc1)C1CCN(Cc2csc(-c3ncccn3)n2)CC1 (stereo not drawn) | 59.8% |
| CCC(C)NC(=O)c1nnn(-c2cccc3c2CCN(C)C3)c1C (stereo not drawn) | 51.7% |
| CC(=O)N1CCCC(Cc2nccn2C)C1 (stereo not drawn) | 5.56% |

| SMILES | INHIBITION |
| --- | --- |
| Cc1ccc(CN2CCN(C(=O)c3ccccc3O)C(C)C2=O)cc1 (stereo not drawn) | 37.6% |
| Cc1cccc(NC(=O)NCC2(N3CCOCC3)CCSC2)c1 (stereo not drawn) | 34.5% |
| NCCC(Cc1ccccc1)c1ccco1 (stereo not drawn) | 36.1% |
| COC1CCN(C(=O)C2CC(=O)N(c3ccccc3Br)C2)CC1 (stereo not drawn) | 61.7% |
| Cc1nc(C)n(CC2CCCN(CC(=O)Nc3ccncc3)C2)n1 (stereo not drawn) | -0.15% |
| Cc1nn(CCC#N)c(C)c1CCC(=O)N(C)Cc1ccc(F)cc1F | 78.3% |
| CN(CC(=O)NC(N)=O)CC1(c2ccc(Br)cc2)CC1 | -17.3% |
| COCC1c2nnn(C)c2CCN1C(=O)Cc1ccc2c(c1)OCO2 (stereo not drawn) | -10.5% |
| CCc1nc2ccccc2c(=O)n1CC1(O)CCN(S(C)(=O)=O)CC1 | 52.9% |
| COCCO[C@H]1CCN(C(=O)c2ccco2)[C@H]1Cc1cnn(C)c1 | -22.5% |
| CCC1CN(C(=O)CN2CCN(c3nccc(OC)n3)CC2)CCO1 (stereo not drawn) | -28.4% |
| Cc1ccc(OCC2CCCN(C(=O)Cn3ccccc3=O)C2)cc1 (stereo not drawn) | 18.5% |
| COc1ccccc1C(O)CNc1nccc(-c2ccc(C)nc2C)n1 (stereo not drawn) | 0.868% |
| Cc1cnn(CC(C)NCc2ccc(S(C)(=O)=O)cc2)c1 (stereo not drawn) | 56.3% |
| O=C1CC2(CCN(Cc3ccc4cccc(O)c4n3)CC2)CN1 | 58.6% |
| CC(=O)N1N=C(c2ccncc2)OC1C(=O)N(C)CCc1ccccc1 (stereo not drawn) | 0.618% |
| O=C(c1[nH]nc(C2CC2)c1Cl)N1CCN(C2CC2)CC1 | 8.13% |
| CN1CCC2(Cc3ccccc3CN(C(=O)CCN)C2)C1 (stereo not drawn) | 40% |
| COc1nn(C)c2c1CCCN(C(=O)c1ccccc1F)C2 | 3.25% |
| Cc1ccc(CNCC2Cn3nncc3CO2)s1 (stereo not drawn) | 54.8% |
| Cc1ncc(-c2ccnc(NCCO)n2)c(C2CCCCC2)n1 | 79.7% |
| Cc1ccc([C@]2(O)CC[C@H]3CN(Cc4cccnc4)C[C@H]32)nc1 | 41.2% |
| O=C(c1ccco1)N1CC(S(=O)(=O)c2ccc(Cl)cc2)C1 | 50.5% |
| OCCn1cc(CN2CCN(CCOc3ccccc3)CC2)cn1 | 37.5% |
| COc1ccc(C)c(NC(=O)NCc2cccc(N(C)C)n2)c1 | -35.2% |
| CCOc1ccccc1C(=O)N1CC(=O)N(C2CCC2)CC(O)C1 (stereo not drawn) | 16.9% |
